Compound activity: PubChem, National Center for Advancing Translational Sciences (NCATS)
Pf Dd2 inh = blocks in vitro growth of P. falciparum Dd2; P. falciparum Dd2 growth, SYBR Green, 72 h; Potency, µM (series often up to 28.9 µM), without a hit: top-dose activity, negative = inhibition, hits mostly inhibitors; 120,000 tested, 4.3% active; AID 1347417; active means well fitted inhibition curve with a large enough effect;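 further: plate controls were DMSO vehicle for no effect and reference drug for full effect; nearly all actives have a fitted effect of over 65% in size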
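Readout: SYBR Green fluorescence, 485 nm excitation, 535 nm emission, after ~16 h lysis at 37C. Before that, Dd2-infected red cells (2.5% hematocrit) grew 72 h with compound, 29 uM top final concentration.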
The depositor's hits bear a star; i = inactive; [ ] = dose if it differs, or a comment. This is one part of a sample in which hits are shown more often than they occur. Potency means the concentration at half of the fitted maximal effect.

SMILES | Pf Dd2 inh
O=C(Nc1ccccc1)N1CCOC(CN(CC2CC2)C(=O)c2cccc(F)c2)C1 (configuration not stated) | i
O=S(=O)(c1ccccc1)c1nnn2c1nc(N1CCOCC1)c1ccccc12 | 5%
CN(Cc1cnccn1)C(=O)c1cc(COc2ccc3c(c2)OCO3)[nH]n1 | -2%
CC1CCN(S(=O)(=O)c2cn(CC(=O)Nc3ccc(F)cc3)c(=O)c3ccccc23)CC1 | i
CC(=O)N1CCC(n2nccc2NC(=O)c2ccc3c(c2)OCO3)CC1 | 5%
COc1ccc(OCC(O)Cn2c(=N)n(CCN3CCCCC3)c3ccccc32)cc1 (configuration not stated) | 7.9µM*
COc1cccc(CC(=O)N2CCC3(CC2)CC(O)CCO3)c1 (configuration not stated) | 7%
Cc1cccc(N(C)C(=O)Cn2c(N3CCc4ccccc4C3)nc(C)cc2=O)c1 | -29%
CCc1ccc(OCCCSc2nc(-c3ccc(C(C)(C)C)cc3)nc3cc(=O)[nH]n23)cc1 | 11µM*
Cn1nccc1C(=O)N1CC(CNC(=O)c2ccccc2)C2(C1)CN(c1ccccc1)C2 (configuration not stated) | 13µM*
CCc1ccc(CNC(=O)c2ccc(CN3C(=O)NC4(CCOCC4)C3=O)cc2)cc1 | i
C[C@H]1CN(S(=O)(=O)c2ccccc2)C[C@@H]1c1nc(-c2ccncc2)no1 | 21%
O=C(NCC1Cn2cccc2CN1Cc1ccccc1)c1cncc(Br)c1 (configuration not stated) | 10µM*
COc1cc2[nH]c(=O)n(Cc3ccc(C(=O)N4CCN(c5ccc(Cl)cc5)CC4)cc3)c(=O)c2cc1OC | -4%
Fc1ccccc1OCc1nc(C2CCCNC2)no1 (configuration not stated) | i
CCn1ccc(C(=O)NCCc2noc(-c3ccncc3)n2)n1 | i
CCOC(=O)c1cccc(NC(=O)CCn2c(-c3ccc(F)cc3)cc(C(=O)OCC)c2C)c1 | 0.1µM*
NC(=O)[C@@H](Cc1c[nH]c2ccccc12)NC(=O)[C@@H]1[C@@H](NC(=O)NC2CCCCC2)CCN1C(=O)c1cnccn1 | 2%
COCc1cc(C[C@@H]2C[C@H](NC(=O)CC(C)(C)C)C2(C)C)no1 | -17%[44.1 µM]
O=C(NCc1ccccc1)c1ccc(CSc2nc3cccnc3n2Cc2ccccc2)cc1 | -5%
CCn1c(CN2CCC(C)CC2)nc2cc(NC(=O)c3cccc([N+](=O)[O-])c3)ccc21 | 6.3µM*
COc1ccccc1C(=O)N[C@@H]1CN(C2CCOCC2)C[C@H]1CN(C)C | i
O=C(C1CC1)N1CCC(N2C(=O)C(OCC3CC3)C23CCOCC3)CC1 (configuration not stated) | 6%
CCCCc1nn(CC(=O)NC(CC)c2cccc(C)n2)c(=O)n1CC (configuration not stated) | -15%
Cc1nc(-c2ccc(F)cc2)n(CC(=O)Nc2ccc(F)cc2)c(=O)c1CCO | i
SMILES | Pf Dd2 inh
CCN1CC(c2ccccc2)CC2(CCN(C(=O)COC)CC2)C1 (configuration not stated) | -8%
Cc1ccc(NC(=O)Cn2cc(C(=O)c3ccco3)c3ccccc32)c(C)c1 | -19%
COc1ccc(CN(C)C(=O)Cn2nnnc2CN2CCOCC2)c2cccnc12 | -4%
COc1ccc(CC(=O)N2CCc3nc(-c4ccc(Cl)cc4)nc(-c4ccccc4)c3C2)cc1 | i
Cc1ccc(CN2C[C@H]3CN(Cc4ccc(OC(F)(F)F)cc4)CCN3C2=O)cc1 | -24%[44.1 µM]
CN1C(=O)c2ccccc2Sc2ccc(NC(=O)N3CCN(c4cccc(Cl)c4)CC3)cc21 | 13µM*
COCC(=O)NC1CCC12CCN(Cc1cccc(OC)c1)CC2 (configuration not stated) | i
Cc1ccccc1Nc1nnc(-c2ccc(C)c(S(=O)(=O)NCC3CCCO3)c2)c2ccccc12 (configuration not stated) | 5.6µM*
Cc1coc2c(C)c3oc(=O)c(CCC(=O)NCCc4ccc(Cl)cc4)c(C)c3cc12 | -3%
COC(=O)[C@@H]1Cc2c([nH]c3ccccc23)[C@H]2C[C@@H](NCCc3cnc[nH]3)C[C@@H](c3ccccc3F)N21 | i
O=C(C[C@@H]1O[C@H](CNC(=O)c2cccc(F)c2)[C@@H](O)[C@H]1O)Nc1ccccc1 | -18%[44.1 µM]
Cc1ccc(N2C(=O)CS(=O)(=O)C23C(=O)N(Cc2ccc(Cl)cc2)c2ccccc23)cc1C (configuration not stated) | 2.2µM*
COc1cncc(Nc2ncc(-c3cccc(N(C)C)c3)c3c2OCC3)c1 | 7.1µM*
O=C(O)C1(O)CCN(c2ncc(F)c(N3CCOCC3)n2)CC1 | -22%
CCCN(CC1CC1)C(=O)c1c(OCC2CC2)cc(=O)n2c1CCCCC2 | 15%
CCNC(=O)C1(c2ccc(NC(=O)C(C)C)cc2)CCCCC1 | -13%
O=C(c1ccccc1Cl)N1CCCN(c2nc3ncccc3o2)CC1 | 6%
COCCOC1CCN(C(=O)NCc2ccc(C)cc2)CC1 | -2%
COc1ccc(C(=O)Nc2ccc(S(=O)(=O)N(Cc3ccccc3)c3ccccc3)cc2)cc1 | 87%
O=c1[nH]c(C2CCCN(Cc3ccc(C(F)(F)F)cc3)C2)nn1-c1ccccc1 (configuration not stated) | -20%
Cc1ccncc1C(=O)N1CCC2(CC1)c1[nH]c3ccccc3c1CCN2C | i
CCOc1ccc(NC(=O)c2cn(C)c(=O)c3cc(OC)c(OC)cc23)cc1 | 21%
Cc1ccc(-n2c3c(c(=O)[nH]c2=O)C(NS(=O)(=O)c2ccc(C)cc2)(C(F)(F)F)C(=O)N3)cc1 (configuration not stated) | 22%
O=C(O)CCC(=O)N1CC[C@H](c2nnc(-c3cccnc3)o2)C1 | 12%[44.1 µM]
O=C(NC1CCC(O)CC1)c1ccc(-c2ncc3cnc(-c4ccccc4)cn23)cc1 (configuration not stated) | -12%[44.1 µM]
SMILES | Pf Dd2 inh
CC1CCN(C(=O)Cn2c(=O)n(CC3CCC(C(=O)NC(C)C)CC3)c(=O)c3sccc32)CC1 (configuration not stated) | -13%
CC(C)CC(=O)NC1CCN(c2cn[nH]c(=O)c2)CC1 | -11%
Cc1cn2nc(C(=O)NCc3cccc(C(F)(F)F)c3)cc2c(=O)[nH]1 | -19%
O=C(CCc1ccc(=O)[nH]n1)N[C@@H]1COCC[C@H]1Oc1ccccn1 | -11%
COc1ccccc1C(=O)N1CCC(CCOc2ccc(C)cc2)C1 (configuration not stated) | -8%
N#Cc1cccnc1N1CCN(Cc2ccc(F)c(F)c2)C(CCO)C1 (configuration not stated) | -11%
CCOC(=O)C1(C/C=C/c2ccccc2)CCCNC1 (configuration not stated) | 4µM*
Cc1cc(C)cc(N2C(=O)CSC23C(=O)N(CC(N)=O)c2ccccc23)c1 (configuration not stated) | -13%
COc1c[nH]c(CN2CCCC(CCc3ccccc3C(F)(F)F)C2)cc1=O (configuration not stated) | 8.9µM*
CN1CCC(Cn2ccc3c(N4CCOCC4)nc(-c4ccc5cn[nH]c5c4)cc32)CC1 | 3.5µM*
Cc1cnc(C(=O)NCC2CCCCC(=O)N2)cn1 (configuration not stated) | 5%
O=C(Nc1cc(F)ccc1F)N1CC(c2nnc(-c3ccncc3)o2)C2(CCOCC2)C1 (configuration not stated) | -9%
COc1cccc(CNC(=O)CN2CCCc3nc(C)ncc3C2=O)c1 | 12%
O=C(NCc1ccc2c(c1)OCO2)c1cnc2c(c1)N(Cc1ccccc1)CCC2 | 23%[44.1 µM]
O=C(O)C1CC2(CCN(Cc3cc4ccccc4o3)CC2)CN1C(=O)C1CC1 (configuration not stated) | -10%
